The source made the active and inactive calls.

Composite z-score, composite Z-score and z-score data for six molecules are collected here from PubChem BioAssay.

Assay [1] deals with Albumin (Bos taurus) (UniProt P02769). Kind of assay: bovine serum albumin binders on microarray, profiling panel, artefact control for SMM control protein annotation, biochemical, small-molecule microarray, Alexa647 label, 635/667 nm fluorescence (AID 1118).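 Note: score merges 667 nm emission intensity and signal-to-noise per printed compound spot.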 Conditions: BSA-A647 binding, fluorescence 635 nm, higher = more signal.
Chain of Albumin (Bos taurus) (P02769 whole entry, looked up): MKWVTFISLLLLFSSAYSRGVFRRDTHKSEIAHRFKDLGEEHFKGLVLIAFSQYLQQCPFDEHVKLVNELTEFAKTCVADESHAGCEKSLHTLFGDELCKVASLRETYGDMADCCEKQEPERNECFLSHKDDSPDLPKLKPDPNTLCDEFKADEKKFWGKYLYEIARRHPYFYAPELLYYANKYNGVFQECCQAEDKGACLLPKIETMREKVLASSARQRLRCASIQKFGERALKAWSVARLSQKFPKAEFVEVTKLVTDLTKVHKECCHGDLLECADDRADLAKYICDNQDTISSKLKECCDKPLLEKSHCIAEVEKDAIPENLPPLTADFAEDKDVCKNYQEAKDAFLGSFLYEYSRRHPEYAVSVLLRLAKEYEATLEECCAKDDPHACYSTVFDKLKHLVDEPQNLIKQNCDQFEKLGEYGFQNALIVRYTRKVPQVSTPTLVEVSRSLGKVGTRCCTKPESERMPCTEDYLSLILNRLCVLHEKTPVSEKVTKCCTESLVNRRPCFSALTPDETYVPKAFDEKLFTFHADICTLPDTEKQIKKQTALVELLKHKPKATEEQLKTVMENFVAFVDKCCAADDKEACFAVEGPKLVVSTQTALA
The nature of assay [2]: small-molecule microarray binders of probe aXIP, primary screen, biochemical, NeuroSMM set, 635/667 nm fluorescence (AID 1119).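 Note: probe is the protein aXip251-270 applied at 1 µg/mL to compound-printed slides; binding of probe to printed compounds measured as 667 nm fluorescence plus signal to noise.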 The following applies: higher = more signal, called active from +8 up or from −8 down.
Assay [3] can be described thus: small-molecule binders of probe aNOTCH3, primary screen, biochemical, small-molecule microarray, 635/667 nm fluorescence (AID 1120).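 Note: probe is a biotin-tagged antibody raised against NOTCH3 rather than NOTCH3 protein; score merges spot fluorescence near 667 nm with spot signal to noise.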 Conditions: higher = more signal.
The nature of assay [4]: small-molecule binders of probe aNOTCH2, primary screen, biochemical, small-molecule microarray, 635/667 nm fluorescence (AID 1121).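 Note: score merges feature fluorescence read at 667 nm with its signal to noise.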 The following applies: higher = more signal.
Assay [5] addresses Carbonic anhydrase 2 (Homo sapiens) (UniProt P00918). Description: CAII small-molecule binders, profiling panel, biochemical, small-molecule microarray, Alexa647-labelled CAII (AID 1122). The following applies: CAII-A647 binding fluorescence, higher = more signal.
Assay [6] is described as follows: COS7 lysate on small-molecule microarray, probe aHis, 635 nm (AID 1123).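 Note: z-score combines 667nm fluorescence intensity with signal-to-noise per printed compound spot.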 Conditions: COS7 cell lysate, fluorescence, higher = more signal.
The nature of assay [7]: compound binding in COS7 lysate, probe aLAP1, primary screen, cell lysate, small-molecule microarray (AID 1124).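 Note: lysate comes from COS7 cells expressing LAP1 and is applied at 0.3 µg/mL; score merges spot fluorescence near 667 nm with signal-to-noise over triplicate slides.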 Conditions: probe aLAP1, fluorescence, higher = more signal.
The test system of assay [8] is Sam68 (KHDRBS1). Description: Sam68 small-molecule binders, primary screen, biochemical, small-molecule microarray, 635 nm fluorescence (AID 1125).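 Note: score merges 667 nm channel intensity with signal to noise over triplicate slides.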 Conditions: small-molecule microarray binding, higher = more signal.
Assay [9] deals with Chordin-like protein 2 (CHRDL2). Kind of assay: CHRDL2 small-molecule binders, primary screen, biochemical, small-molecule microarray, 635 nm fluorescence (AID 1126).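 Note: printed compound slides probed with Chrdl2 protein at 4 µg/mL for 1 h at 4 C; score merges 667 nm emission intensity with signal to noise over three replicate slides.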 The following applies: small-molecule microarray binding, fluorescence 635 nm; higher = more signal.
Assay [10] deals with Concanavalin-A (Canavalia ensiformis) (UniProt P02866). Kind of assay: ConA small-molecule binders, primary screen, artefact control for SMM control protein annotation, biochemical, small-molecule microarray, Alexa647 label, 635 nm (AID 1127).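 Note: z combines 667 nm emission intensity with signal-to-noise across three replicate slides.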 The following applies: ConA-A647 binding fluorescence, higher = more signal.
Chain of Concanavalin-A (Canavalia ensiformis) (P02866 whole entry, looked up): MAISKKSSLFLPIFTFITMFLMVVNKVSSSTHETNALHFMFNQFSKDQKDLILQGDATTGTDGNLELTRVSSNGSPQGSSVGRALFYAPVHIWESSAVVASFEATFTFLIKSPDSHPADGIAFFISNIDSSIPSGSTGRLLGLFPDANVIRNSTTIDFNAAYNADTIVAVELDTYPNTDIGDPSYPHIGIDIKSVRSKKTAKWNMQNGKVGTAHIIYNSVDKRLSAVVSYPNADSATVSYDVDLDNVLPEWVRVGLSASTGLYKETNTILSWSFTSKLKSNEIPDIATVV
The nature of assay [11]: anti-His antibody binders, primary screen, artefact control for SMM control protein annotation, biochemical, small-molecule microarray, 635 nm fluorescence (AID 1128).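 Note: score merges feature fluorescence with signal-to-noise for each printed compound spot.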 Conditions: anti-His Alexa647 antibody binding, higher = more signal.
The test system of assay [12] is Human papillomavirus type 1a E7 protein (residues 1-88). Description: HPV1a E7 small-molecule binders, primary screen, biochemical, small-molecule microarray, residues 1-88, 635 nm (AID 1129). Conditions: small-molecule microarray binding, fluorescence 635 nm; higher = more signal.
In assay [13] the target is Focal adhesion kinase 1 (Homo sapiens) (UniProt Q05397). Kind of assay: small-molecule microarray binders of FAK, primary screen, biochemical, 635/667 nm fluorescence, BSA, DTT (AID 1130).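 Note: composite of spot emission at 667 nm and signal to noise over triplicate slides.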 The following applies: PTK2 binding, 635 nm fluorescence, higher = more signal.
Chain of Focal adhesion kinase 1 (Homo sapiens) (Q05397 whole entry, looked up): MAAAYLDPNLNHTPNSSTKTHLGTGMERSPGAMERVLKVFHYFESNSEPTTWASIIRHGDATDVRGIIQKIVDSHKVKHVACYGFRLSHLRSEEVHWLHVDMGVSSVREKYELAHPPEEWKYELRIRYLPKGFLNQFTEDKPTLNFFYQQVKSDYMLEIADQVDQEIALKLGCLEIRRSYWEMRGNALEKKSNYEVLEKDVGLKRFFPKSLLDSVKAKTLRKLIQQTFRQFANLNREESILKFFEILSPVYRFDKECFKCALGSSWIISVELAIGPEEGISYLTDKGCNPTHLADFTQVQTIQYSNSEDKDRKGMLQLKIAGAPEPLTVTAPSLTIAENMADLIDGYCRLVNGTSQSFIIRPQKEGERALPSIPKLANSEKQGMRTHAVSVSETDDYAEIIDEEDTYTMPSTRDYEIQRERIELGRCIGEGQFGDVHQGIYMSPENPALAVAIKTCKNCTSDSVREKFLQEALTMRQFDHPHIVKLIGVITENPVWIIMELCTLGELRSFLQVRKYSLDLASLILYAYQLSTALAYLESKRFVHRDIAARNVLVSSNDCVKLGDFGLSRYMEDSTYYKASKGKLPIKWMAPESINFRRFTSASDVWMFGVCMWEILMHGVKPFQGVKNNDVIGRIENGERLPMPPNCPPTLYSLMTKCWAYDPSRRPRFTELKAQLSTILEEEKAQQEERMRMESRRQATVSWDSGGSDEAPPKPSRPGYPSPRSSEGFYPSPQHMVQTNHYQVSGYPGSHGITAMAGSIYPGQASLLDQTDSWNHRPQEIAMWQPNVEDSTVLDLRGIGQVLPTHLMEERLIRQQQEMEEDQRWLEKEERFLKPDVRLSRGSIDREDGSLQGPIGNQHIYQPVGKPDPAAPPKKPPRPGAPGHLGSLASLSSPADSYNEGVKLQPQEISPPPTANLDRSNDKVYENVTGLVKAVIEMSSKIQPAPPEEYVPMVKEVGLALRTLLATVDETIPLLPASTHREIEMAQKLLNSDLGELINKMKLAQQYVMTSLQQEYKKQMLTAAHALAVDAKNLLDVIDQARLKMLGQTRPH
The subject of assay [14] is Fibrinogen (Alexa647-labelled). Description: fibrinogen binders on compound microarrays, profiling panel, artefact control for SMM control-protein annotation, biochemical, small-molecule microarray, 635/667 nm fluorescence (AID 1131).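 Note: z-score merges 667 nm fluorescence with per-spot signal-to-noise over triplicate slides.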 The following applies: fibrinogen-A647 binding fluorescence, higher = more signal.
Assay [15] has as its target Follistatin (Homo sapiens) (UniProt P19883). Description: follistatin binders on small-molecule microarrays, primary screen, biochemical, small-molecule microarray, 635/667 nm fluorescence (AID 1132). Conditions: FST binding, 635 nm fluorescence, higher = more signal.
Assay [16] deals with Fibroblast growth factor 2 (Homo sapiens) (UniProt P09038). Kind of assay: FGF2 binders on small-molecule microarrays, primary screen, biochemical, small-molecule microarray, 635/667 nm fluorescence (AID 1133). The following applies: small-molecule microarray binding, FGF2, fluorescence 635/667; higher = more signal.
Chain of Fibroblast growth factor 2 (Homo sapiens) (P09038 whole entry, looked up): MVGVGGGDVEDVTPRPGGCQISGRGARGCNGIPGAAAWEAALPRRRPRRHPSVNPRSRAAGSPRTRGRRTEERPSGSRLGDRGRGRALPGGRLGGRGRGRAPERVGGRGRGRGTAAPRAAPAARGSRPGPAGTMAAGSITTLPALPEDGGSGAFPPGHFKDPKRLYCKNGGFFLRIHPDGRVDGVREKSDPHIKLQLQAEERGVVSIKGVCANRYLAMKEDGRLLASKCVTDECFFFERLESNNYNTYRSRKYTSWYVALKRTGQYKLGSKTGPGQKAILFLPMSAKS
Assay [17] in a line: mitochondrial membrane potential change in A549 cells, profiling panel, cell-based, JC-1 fluorescence, basal, 24 h, 100 nL (AID 1138).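 Note: A549 lung adenocarcinoma cells under basal conditions with no added stimulus; test concentration not given here.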 The following applies: higher = more signal.
For assay [18], the system named is Lefty1. Description: Lefty1 binders on small-molecule microarrays, primary screen, biochemical, small-molecule microarray, 635/667 nm fluorescence (AID 1139). Conditions: small-molecule microarray binding, fluorescence 635/667; higher = more signal.
The test system of assay [19] is wheat germ agglutinin (Triticum aestivum), Alexa647-labelled. Description: wheat germ agglutinin binders on compound microarrays, profiling panel, artefact control for SMM control-protein annotation, biochemical, small-molecule microarray, 635/667 nm fluorescence (AID 1140).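 Note: score merges 667 nm feature emission with signal to noise over triplicate slides.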 Conditions: WGA-A647 binding, 635 nm fluorescence, higher = more signal.
The target in assay [20] is Luciferin 4-monooxygenase (Photinus pyralis) (UniProt P08659). Description: firefly luciferase enzyme inhibitors, primary screen, biochemical, luminescence, purified enzyme, 2006 set (AID 1141).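 Note: cell-free assay with purified firefly luciferase at 100 ng per well in PBS; test concentration not given here.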 Conditions: SteadyGlo luminescence, 30 min, higher = more signal, called active from +8 up or from −8 down.
Chain of Luciferin 4-monooxygenase (Photinus pyralis) (P08659 whole entry, looked up): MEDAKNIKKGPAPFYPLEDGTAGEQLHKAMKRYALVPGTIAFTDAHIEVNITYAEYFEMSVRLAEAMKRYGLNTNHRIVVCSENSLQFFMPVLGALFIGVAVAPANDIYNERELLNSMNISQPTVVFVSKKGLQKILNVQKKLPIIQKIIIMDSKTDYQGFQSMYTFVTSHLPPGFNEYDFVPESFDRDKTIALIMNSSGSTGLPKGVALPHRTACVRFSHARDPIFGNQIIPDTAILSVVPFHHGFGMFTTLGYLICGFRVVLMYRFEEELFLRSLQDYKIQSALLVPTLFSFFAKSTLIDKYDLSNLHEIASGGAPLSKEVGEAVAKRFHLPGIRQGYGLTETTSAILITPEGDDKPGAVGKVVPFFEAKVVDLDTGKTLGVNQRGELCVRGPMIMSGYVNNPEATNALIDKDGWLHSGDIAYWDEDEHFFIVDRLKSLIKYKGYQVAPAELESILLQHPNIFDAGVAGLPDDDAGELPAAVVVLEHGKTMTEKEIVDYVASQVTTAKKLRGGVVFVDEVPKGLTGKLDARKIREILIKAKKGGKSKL

Chain of Follistatin (Homo sapiens) (P19883 whole entry, looked up): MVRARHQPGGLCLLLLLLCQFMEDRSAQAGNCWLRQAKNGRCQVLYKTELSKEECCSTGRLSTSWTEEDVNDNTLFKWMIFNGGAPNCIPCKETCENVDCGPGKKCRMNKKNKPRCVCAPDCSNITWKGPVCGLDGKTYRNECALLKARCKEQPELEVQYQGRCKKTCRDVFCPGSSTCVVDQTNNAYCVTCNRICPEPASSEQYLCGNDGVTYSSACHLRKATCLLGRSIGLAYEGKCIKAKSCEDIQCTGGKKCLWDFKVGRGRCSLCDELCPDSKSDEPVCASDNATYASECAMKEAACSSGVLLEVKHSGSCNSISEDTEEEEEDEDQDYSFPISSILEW

Turning to `Cc1nc2cc(Br)ccc2c(=O)o1`, the composite z-score was 0.367 in assay [1]; -0.013 in assay [3]; -0.124 in [4]; 0.633 in assay [5]; 0.495 in [6]; 0.108 in assay [7]. Further, the composite z-score in [8] was found to be 0.384; in [9] it was 0.126; in assay [10], 0.724; in assay [11], 0.302; in assay [12], 0.628; in assay [13], 0.201. For the same molecule, the composite z-score in assay [14] was 0.0814; in assay [15], 0.657; in [16], -0.0519; in [18], 0.328; in [19], 0.536. The composite Z-score in assay [2] was 0.239 (inactive). Further, the z-score is 0.0359 in assay [17] and 1.16 (inactive) in assay [20].
As for `COCCCNC(=O)[C@@H]1c2ccccc2C(=O)N(Cc2ccccc2Cl)[C@H]1c1ccc(CO)cc1`, the composite z-score in assay [1] is -0.432; in [3], -0.147; in [4] it was 0.151; in assay [5] it was 0.656; in assay [6], 1.72; in [7] it was -0.503. In addition, the composite z-score in [8] was found to be 0.95; in assay [9], 0.683; in assay [10], 0.772; in assay [11], 3.19; in assay [12] it was 1.17; in assay [13], 0.36. Moreover, the composite z-score in [14] is 0.381; in [15], 1.33; in [16] it was 1.04; in assay [18] it was 0.753; in assay [19] it was -0.0431. Also, in assay [2], the composite Z-score is -0.129 (inactive). In addition, the z-score in assay [17] was 2.35; in [20], -1.27 (inactive).
`COc1cc(C(O)C2C=CC3C(=O)NC(=O)C3N2Nc2ccccn2)cc(OC)c1OC` (stereo not given): the composite z-score was 0.354 in [1]; -0.108 in assay [3]; 0.0339 in [4]; 0.749 in [5]; 2.43 in [6]; -0.0653 in assay [7]. The composite z-score in assay [8] worked out at 0.466; in [9], 0.361; in assay [10], 0.585; in assay [11], 1.26; in [12] it was 0.852; in [13], 0.184. For the same molecule, the composite z-score in [14] was 0.764; in assay [15], 0.169; in assay [16], 0.158; in [18], -0.188; in assay [19], 0.0705. In addition, the composite Z-score in [2] was 0.183 (inactive). Moreover, the z-score in [17] is 0.623; in assay [20], -0.0958 (inactive).
As for `O=C1C[C@@](C(=O)NCC(F)(F)F)(c2ccc([N+](=O)[O-])cc2)[C@@H](c2ccc(CO)cc2I)N1C1CCCCC1`, the composite z-score in [1] was 0.365; in assay [3] it was 0.03; in [4] it was -0.0394; in [5], 0.437; in assay [6], 2.22; in assay [7] it was -0.0164. Besides, the composite z-score in [8] came out at 1.23; in [9], 0.189; in assay [10], 0.676; in assay [11], 0.226; in assay [12] it was 1.25; in assay [13], 0.466. The composite z-score came out at 0.9 in assay [14]; 1.05 in [15]; 1.26 in assay [16]; 0.394 in [18]; 0.834 in assay [19]. For the same molecule, the composite Z-score in assay [2] was 0.004 (inactive). Also, the z-score in [17] was 1.8; in [20] it was 0.59 (inactive).
Regarding `C=CCOC(=O)[C@H]1[C@@H]2C(=O)O[C@@H](c3ccccc3)[C@@H](c3ccccc3)N2[C@@H](c2ccc(OCCOC(=O)[C@H]3C[C@H]4C(=O)N[C@@H](CCCCNC(C)=O)C(=O)N4[C@H]3c3ccc(O)cc3)cc2)[C@]12C(=O)Nc1ccc(I)cc12`, the composite z-score is -0.0312 in assay [1]; 0.0876 in [3]; -0.147 in [4]; 0.253 in [5]; 0.837 in [6]; 0.0563 in assay [7]. The composite z-score in assay [8] is 1.22; in assay [9], 1.25; in assay [10] it was 1.09; in assay [11], 0.748; in assay [12], 0.885; in [13], 0.169. The composite z-score in assay [14] was determined as 0.332; in assay [15] it was 1.35; in assay [16] it was 1.46; in [18], 1.42; in assay [19], 0.105. Moreover, the composite Z-score in [2] was 0.745 (inactive). The z-score in assay [17] was -0.804; in assay [20] it was -2.16 (inactive).
In the case of `CN1C=C(C(=O)OCCS(C)(=O)=O)C(C(=O)OCCS(C)(=O)=O)=CC(c2ccc(CO)cc2)=CC1C1CC1` (stereo not given), the composite z-score in [1] is -0.0317; in assay [3] it was -0.0918; in assay [4], -0.133; in assay [5], 0.497; in [6], 0.951; in assay [7] it was 0.901. Also, the composite z-score in [8] was 0.449; in assay [9], -0.246; in assay [10], 0.168; in assay [11], -0.281; in [12], 0.138; in [13], 0.0684. The composite z-score in assay [14] is 0.28; in [15], 0.126; in assay [16] it was -0.101; in assay [18] it was 0.53; in assay [19], 0.922. Besides, the composite Z-score in assay [2] is 0.0063 (inactive). For the same molecule, the z-score in assay [17] was 1.48; in [20] it was -1.5 (inactive).
